Screening results: PubChem, several laboratories
A selection: hits, their analogues and other compounds. The true share with any hit is near 27%.
sEH inhibitor: soluble epoxide hydrolase (human) inhibition; recombinant human sEH enzymatic activity assay; inhibition, % at 2 µM; hit rate 0.34% among 91,000; in the data active = inhibition above about 80%
sEH activator: increases human soluble epoxide hydrolase activity | purified human sEH enzymatic activity, activator screen | activation, % at 2 µM | hit rate 0.04% among 91,000; in the data active = activation above about 37%
CYP2C19 inhib: human CYP2C19 inhibition | hit rate 21% among 96,000 | P33261 | AID 778 | CYP2C19 Supersomes, luciferin-H EGE luminescence, 30 min | inhibition, % at 5 µM;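 active = CYP2C19 inhibition above a set limit at 5 µM in the primary screen, cut at about 50% in these data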;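 also: plate controls were negative control wells for no effect and 2.5 mM tranylcypromine positive control for full effect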
CYP2C9 activ: activators of human CYP2C9 | activation factor at 5 µM | recombinant CYP2C9, luciferin-H conversion, luminescence; stronger effect = higher value; factor 1 = untreated enzyme, 0 = blocked | hit rate 1.4% among 96,000 | P11712;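 active = activation factor of 2 or more for CYP2C9 at a 5 µM dose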;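 also: 0 = sulfaphenazole-blocked wells and 1 = vehicle-only wells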
Target sequence (P11712 whole entry, looked up): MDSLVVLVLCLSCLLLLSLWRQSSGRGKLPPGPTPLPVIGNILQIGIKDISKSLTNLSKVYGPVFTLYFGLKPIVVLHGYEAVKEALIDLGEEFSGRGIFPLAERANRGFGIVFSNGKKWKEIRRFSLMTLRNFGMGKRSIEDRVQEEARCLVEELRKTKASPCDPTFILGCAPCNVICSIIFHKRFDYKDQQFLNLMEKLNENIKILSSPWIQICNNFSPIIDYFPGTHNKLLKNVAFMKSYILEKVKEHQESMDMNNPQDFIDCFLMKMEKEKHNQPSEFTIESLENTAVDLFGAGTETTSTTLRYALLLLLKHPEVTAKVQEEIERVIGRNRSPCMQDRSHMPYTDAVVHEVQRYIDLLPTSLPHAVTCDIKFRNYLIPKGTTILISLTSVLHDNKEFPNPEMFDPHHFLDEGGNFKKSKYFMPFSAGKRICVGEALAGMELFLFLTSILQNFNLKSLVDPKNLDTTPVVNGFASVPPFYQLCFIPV
CYP2C9 inhib: inhibitors of human CYP2C9; CYP2C9 Supersomes, luciferin-H conversion, luminescence; AID 777; inhibition, % at 5 µM; hit rate 20% among 96,000;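 active = blocking of liver enzyme CYP2C9 beyond about 50% at 5 µM, limit read from the data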
CYP2C19 act: cytochrome P450 2C19 (human) activation | recombinant CYP2C19, luciferin-H EGE luminescence; stronger effect = higher value; 0 = fully inhibited enzyme, 1 = untreated enzyme | activation factor at 5 µM | 96,000 tested, under 10 active | AID 1025;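 active = activation factor of at least 2 at 5 µM in the primary screen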;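 also: 0 = wells with 2.5 mM tranylcypromine and 1 = vehicle-only wells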
* hit, by the source's call; . = not tested or not shown.

SMILES	sEH inhibitor	sEH activator	CYP2C19 inhib	CYP2C9 activ	CYP2C9 inhib	CYP2C19 act
O=C(c1ccco1)N1CCN(S(=O)(=O)c2ccc(S(=O)(=O)NC3CCCC3)cc2)CC1	-19	19	-5	0.9	14	1
Cc1nn(CC#N)c(=O)n1-c1ccccc1F	2	-4	-1	1.1	-7	1
Cc1ccc(S(=O)(=O)N2CCN(c3nc(C(C)C)c4c(c3C#N)CC(C)(C)OC4)CC2)cc1	-7	8	68*	0.1	95*	0.3
COc1ccccc1NC(=S)NNC(=O)c1ccc(Cl)cc1Cl	2	3	.	.	.	.
O=C(NC1CCCCC1)C(c1ccco1)N(Cc1ccco1)C(=O)c1ccco1 (stereo not drawn)	.	.	65*	0.4	63*	0.4
CC1CCN(CC(=O)N2CCCc3c2c(=O)oc2ccc(OCc4ccccc4)cc32)CC1	-16	16	53*	0.1	90*	0.5
Cc1ccccc1Cn1ccc(NC(=O)c2cnn3c(C(F)(F)F)cc(-c4ccco4)nc23)n1	-1	4	48	0.4	61*	0.5
CCOC(=O)c1nn(-c2ccccc2)c(-c2ccccc2)c1C(=O)c1ccccc1	11	-14	40	0.4	59*	0.6
Cc1nc(SCC(=O)NCc2ccco2)c2oc3ccccc3c2n1	.	.	89*	0.1	89*	0.1
Oc1ccccc1-c1nc(NCCN2CCOCC2)c2ccccc2n1	0	4	89*	0	97*	0.1
O=C(C1CCN(S(=O)(=O)Cc2ccccc2)CC1)N1CCN(c2ncccn2)CC1	1	0	2	0.8	21	1
COc1ccccc1-c1nc(SCC(=O)O)n[nH]1	-9	7	12	0.9	9	0.9
O=C1c2ccc(Oc3ccc4c(c3)C(=O)N(CCCCO)C4=O)cc2C(=O)N1CCCCO	.	.	84*	0.1	86*	0.2
Cc1ccc(S(=O)(=O)NC2(C(=O)O)CCCCC2)cc1	-4	3	3	0.4	57*	1
CCCCOc1ccccc1NC(=O)C=C(C)C	9	-8	6	1	4	0.9
NC(=S)N/N=C/c1ccccc1OCc1cccc(Cl)c1	-2	2	21	0.9	10	0.8
Cn1nc(C(F)(F)F)c2cc(NC(=O)OCc3ccc(C(C)(C)C)cc3)sc21	-14	13	20	0.5	52*	0.8
O=C(Nc1ccccc1)N1CCN(c2cccc(C(F)(F)F)c2)CC1	19	-18	58*	2*	-100	0.4
CCOc1ccccc1-c1nnc(SCC(=O)Nc2ccccc2)o1	16	-12	41	2.4*	-138	0.6
Cc1ccccc1Cn1ccc(NC(=O)CCSc2nc(-c3ccco3)cc(C(F)(F)F)n2)n1	10	-8	79*	0.1	85*	0.2
CCC(=O)Nc1nc2c(OC)ccc(OC)c2s1	-6	4	-7	1	2	1.1
COc1ccccc1N1CCN(/N=C\c2ccc(C)o2)CC1	1	1	6	1.3	-33	0.9
CCOc1cc(CNn2cnnc2)ccc1OCC(=O)NC1CCCCC1	-4	1	28	0.3	65*	0.7
COC(=O)c1c(CCl)noc1C(=O)NCC1CCCO1 (stereo not drawn)	2	0	5	1	1	1
COc1ccc(-n2cnc3cc(NCc4ccccn4)ccc32)cc1	9	-6	8	0.6	44	0.9
SMILES	sEH inhibitor	sEH activator	CYP2C19 inhib	CYP2C9 activ	CYP2C9 inhib	CYP2C19 act
CCOC(=O)C1=C(C)N=C2SC(C)C(=O)N2C1c1ccc(OCC)c(OCC)c1 (stereo not drawn)	-4	6	54*	0.4	61*	0.5
CSc1nc(C)cc(OCC(=O)n2nc(C)cc2C)n1	8	-8	39	1	5	0.6
Cn1c2ccccc2c2cc(C(=O)OCC(=O)N3CC(=O)Nc4ccccc43)sc21	0	0	86*	2*	-104	0.1
COc1ccc(-c2c(C#N)c(SCC(N)=O)nc3c2CCCC3)cc1	0	5	.	.	.	.
CC1(C)C2CCC1(CS(=O)(=O)N1CCCc3ccccc31)C(=O)C2 (stereo not drawn)	6	-3	42	3.2*	-222	0.6
COc1ccc2ccccc2c1C1CC(=O)N2CN(Cc3ccco3)CSC2=C1C#N (stereo not drawn)	6	-6	55*	0.1	86*	0.4
Cc1ccc(-c2nc(C#N)c(NCc3cccc4c3OCO4)o2)cc1	8	-3	-5	0.6	39	1.1
S=C(NCCSCc1ccc(Cl)cc1Cl)Nc1ccccc1	13	-13	52*	2.3*	-131	0.5
O=C1CCC(=O)N1CN(Cc1ccco1)CN1C(=O)CCC1=O	8	-4	-12	1.1	-8	1.1
O=C(CSc1nccc(=O)[nH]1)c1ccccc1Br	-4	4	11	0.4	55*	0.9
CC(C)(Oc1ccc(Cl)cc1)C(=O)Nc1cccnc1	8	-7	52*	0.7	25	0.5
COC(=O)C1CCN(C(=O)C(C)Oc2ccc(Cl)cc2Cl)CC1 (stereo not drawn)	-18	19	90*	0.8	18	0.1
Cc1ccc2c(c1)NC(=O)C(N1CCOCC1)(C(F)(F)F)O2 (stereo not drawn)	7	-7	55*	0.7	34	0.4
CCOC(=O)c1cnc2c(C(=O)OC)cccc2c1NCc1ccco1	-6	8	24	0.5	54*	0.8
COc1ccccc1NC(=O)CN1CCN(CC(=O)Nc2cc(NC(C)=O)ccc2OC)CC1	-6	7	41	0.8	24	0.6
O=C(N/N=C\c1ccc(COc2ccc([N+](=O)[O-])cc2)o1)c1cccc(Cl)c1	48	-47	34	0.4	60*	0.7
CCCOc1ccc2oc(=O)c3c(c2c1)CCCN3C(=O)CN1CCc2ccccc2C1	16	-14	89*	0.4	64*	0.1
COC(=O)c1cccc(S(=O)(=O)N2CCC(c3nc4ccccc4o3)CC2)c1	3	2	.	.	.	.
Nc1nonc1-n1nncc1-c1ccccc1	-11	10	16	1	4	0.8
COc1cc(OC)cc(C(=O)NC(C(=O)NCCN(C)C)C23CC4CC(CC(C4)C2)C3)c1 (stereo not drawn)	2	0	93*	1	2	0.1
COc1cccc2sc(N(C)c3ccccc3)nc12	-10	10	78*	0.9	10	0.2
COCCCn1c(SCc2ccc(OC)cc2)nc2cc(OC)c(OC)cc2c1=N	0	3	55*	0.3	72*	0.5
CCOc1cccc(N2C(=O)CC(NCc3ccc(S(N)(=O)=O)cc3)C2=O)c1 (stereo not drawn)	-13	13	-12	1.1	-9	1.1
Cn1c(-c2ccc(Br)cc2)cnc1NCc1cccnc1	12	-9	37	0.8	23	0.6
CCOC(=O)N1CCN(S(=O)(=O)c2ccc(C(=O)Nc3nc4ccccc4s3)cc2)CC1	4	-5	2	0.6	45	1
